Experimental data from PubChem BioAssay AID1159580 (chemical genetic matrix, 2015).
Values joined by “and” are separate entries in the source; they are usually repeats but may differ in a detail not shown here. Equal entries are not always repeated. Hit rate of the full screen: of about 5,500 compounds, about 2,000 (36%) were called active. Roughly 18% stayed inconclusive and do not appear here. No stated cut-off is given here; in the data, active means normalized growth mostly below about 0.91 (no sharp cut-off); inconclusive means no clear call, values can overlap the other calls; inactive means mostly above about 0.92. The list shows a part of the results.

Experiment: chemical genetic growth profiling, strain panel (AID 1159580);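 further: tested at 20 µM; growth read once vehicle control cultures reached saturation at 30 °C; 1 = growth at the plate median or of vehicle wells; lower values mean less growth of the strain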
Details: growth OD

Measured: normalized growth

CC1(C)O[C@@H]2CC3C4CCC5=CC(=O)CCC5(C)C4(F)C(O)CC3(C)[C@]2(C(=O)CCl)O1 (stereo partly specified)
inactive: S. cerevisiae deletion strains, locus YAL013W, strain DEP1, active compounds read low 0.996 | S. cerevisiae deletion strains, locus YBR021W, strain FUR4, active compounds read low 1.04 | S. cerevisiae deletion strains, locus YBR229C, strain ROT2, active compounds read low 1 | S. cerevisiae deletion strains, locus YCL029C, strain bik1, active compounds read low 1 | S. cerevisiae deletion strains, locus YDL035C, strain GPR1, active compounds read low 0.979 | S. cerevisiae deletion strains, locus YDL074C, strain BRE1, active compounds read low 1.02 | S. cerevisiae deletion strains, locus YDL101C, strain DUN1, active compounds read low 0.994 | S. cerevisiae deletion strains, locus YDL134C, strain PPH21, active compounds read low 0.994 | S. cerevisiae deletion strains, locus YDL185W, strain tfp1, active compounds read low 0.967 | S. cerevisiae deletion strains, locus YDL192W, strain arf1, active compounds read low 0.986 | S. cerevisiae deletion strains, locus YDR101C, strain arx1, active compounds read low 1.03 | S. cerevisiae deletion strains, locus YDR150W, strain NUM1, active compounds read low 0.981 | S. cerevisiae deletion strains, locus YDR162C, strain NBP2, active compounds read low 0.963 | S. cerevisiae deletion strains, locus YDR318W, strain mcm21, active compounds read low 0.979 | S. cerevisiae deletion strains, locus YDR388W, active compounds read low 0.996 | S. cerevisiae deletion strains, locus YDR502C, strain sam2, active compounds read low 0.99 | S. cerevisiae deletion strains, locus YEL061C, strain CIN8, active compounds read low 0.998 | S. cerevisiae deletion strains, locus YER110C, active compounds read low 0.975 | S. cerevisiae deletion strains, locus YER155C, strain BEM2, active compounds read low 1.01 | S. cerevisiae deletion strains, locus YER167W, strain BCK2, active compounds read low 0.994 | S. cerevisiae deletion strains, locus YGL078C, strain dbp3, active compounds read low 0.993 | S. cerevisiae deletion strains, locus YGL086W, strain mad1, active compounds read low 1.01 | S. cerevisiae deletion strains, locus YGL248W, strain PDE1, active compounds read low 1 | S. cerevisiae deletion strains, locus YGR078C, strain PAC10, active compounds read low 1.01 | S. cerevisiae deletion strains, locus YGR135W, strain pre9, active compounds read low 0.973 | S. cerevisiae deletion strains, locus YGR252W, strain gcn5, active compounds read low 1.02 | S. cerevisiae deletion strains, locus YHR030C, strain SLT2, active compounds read low 0.985 and 1 | S. cerevisiae deletion strains, locus YHR079C, strain IRE1 (second series), active compounds read low 0.992 | S. cerevisiae deletion strains, locus YHR079C, strain IRE1, active compounds read low 1 | S. cerevisiae deletion strains, locus YHR094C, strain hxt1, active compounds read low 0.998 | S. cerevisiae deletion strains, locus YHR129C, strain ARP1, active compounds read low 0.996 | S. cerevisiae deletion strains, locus YHR200W, strain rpn10, active compounds read low 0.988 | S. cerevisiae deletion strains, locus YIL066C, strain RNR3, active compounds read low 1 | S. cerevisiae deletion strains, locus YIL073C, strain SPO22, active compounds read low 0.889 | S. cerevisiae deletion strains, locus YIL125W, strain kgd1, active compounds read low 1.01 | S. cerevisiae deletion strains, locus YIR030C, strain dcg1, active compounds read low 0.983 | S. cerevisiae deletion strains, locus YJL095W, strain BCK1, active compounds read low 1.03 and 1.02 | S. cerevisiae deletion strains, locus YJL134W, strain LCB3, active compounds read low 0.989 | S. cerevisiae deletion strains, locus YJL168C, strain set2, active compounds read low 1 | S. cerevisiae deletion strains, locus YJL187C, strain SWE1 (second series), active compounds read low 1.01 | S. cerevisiae deletion strains, locus YJR043C, strain POL32, active compounds read low 1.01 | S. cerevisiae deletion strains, locus YJR066W, strain TOR1, active compounds read low 0.972 | S. cerevisiae deletion strains, locus YKL009W, strain mrt4, active compounds read low 0.956 | S. cerevisiae deletion strains, locus YKL068W, active compounds read low 0.98 | S. cerevisiae deletion strains, locus YKL085W, strain MDH1 (second series), active compounds read low 0.975 | S. cerevisiae deletion strains, locus YKL085W, strain MDH1, active compounds read low 0.975 | S. cerevisiae deletion strains, locus YKL190W, strain CNB1, active compounds read low 0.977 | S. cerevisiae deletion strains, locus YKR001C, strain vps1, active compounds read low 1.01 | S. cerevisiae deletion strains, locus YLR039C, strain RIC1, active compounds read low 0.938 | S. cerevisiae deletion strains, locus YLR058C, strain SHM2, active compounds read low 0.991 | S. cerevisiae deletion strains, locus YLR102C, strain apc9, active compounds read low 0.995 | S. cerevisiae deletion strains, locus YLR113W, strain HOG1, active compounds read low 1.04 | S. cerevisiae deletion strains, locus YLR262C, strain YPT6, active compounds read low 0.942 | S. cerevisiae deletion strains, locus YLR268W, strain sec22, active compounds read low 0.99 | S. cerevisiae deletion strains, locus YLR330W, strain CHS5, active compounds read low 0.996 | S. cerevisiae deletion strains, locus YLR342W, strain FKS1 (second series), active compounds read low 1.01 | S. cerevisiae deletion strains, locus YLR371W, strain rom2, active compounds read low 1 | S. cerevisiae deletion strains, locus YLR418C, strain cdc73, active compounds read low 0.944 | S. cerevisiae deletion strains, locus YML016C, strain PPZ1, active compounds read low 1 | S. cerevisiae deletion strains, locus YML032C, strain rad52, active compounds read low 1.01 | S. cerevisiae deletion strains, locus YML124C, strain tub3, active compounds read low 1 | S. cerevisiae deletion strains, locus YMR078C, strain ctf18, active compounds read low 0.99 | S. cerevisiae deletion strains, locus YMR223W, strain ubp8, active compounds read low 0.97 | S. cerevisiae deletion strains, locus YMR263W, strain SAP30, active compounds read low 1 | S. cerevisiae deletion strains, locus YMR307W, strain GAS1, active compounds read low 1.01 | S. cerevisiae deletion strains, locus YNL067W, strain RPL9B, active compounds read low 1.02 | S. cerevisiae deletion strains, locus YNL153C, strain GIM3, active compounds read low 1.06 | S. cerevisiae deletion strains, locus YNL183C, strain NPR1, active compounds read low 0.972 | S. cerevisiae deletion strains, locus YNL233W, strain BNI4, active compounds read low 1.04 | S. cerevisiae deletion strains, locus YNL250W, strain rad50, active compounds read low 0.987 | S. cerevisiae deletion strains, locus YNL271C, strain bni1, active compounds read low 0.986 | S. cerevisiae deletion strains, locus YNL298W, strain CLA4, active compounds read low 0.994 | S. cerevisiae deletion strains, locus YNL307C, strain MCK1, active compounds read low 0.995 | S. cerevisiae deletion strains, locus YNR052C, strain pop2, active compounds read low 0.985 | S. cerevisiae deletion strains, locus YOL006C, strain TOP1, active compounds read low 1.01 | S. cerevisiae deletion strains, locus YOL012C, strain htz1 0.917 | S. cerevisiae deletion strains, locus YOL147C, strain pex11, active compounds read low 0.996 | S. cerevisiae deletion strains, locus YOR061W, strain CKA2, active compounds read low 0.994 | S. cerevisiae deletion strains, locus YOR069W, strain VPS5, active compounds read low 0.99 | S. cerevisiae deletion strains, locus YOR136W, strain idh2, active compounds read low 0.995 | S. cerevisiae deletion strains, locus YOR144C, strain elg1, active compounds read low 1.01 | S. cerevisiae deletion strains, locus YOR184W, strain ser1, active compounds read low 0.958 | S. cerevisiae deletion strains, locus YOR231W, strain MKK1, active compounds read low 1.02 | S. cerevisiae deletion strains, locus YOR316C, strain cot1, active compounds read low 0.983 | S. cerevisiae deletion strains, locus YPL256C, strain CLN2, active compounds read low 0.989 | S. cerevisiae deletion strains, locus YPR119W, strain clb2, active compounds read low 0.997 | S. cerevisiae deletion strains, locus YPR141C, strain kar3, active compounds read low 0.99 | S. cerevisiae deletion strains, locus YPR163C, strain tif3, active compounds read low 0.993 | S. cerevisiae deletion strains, locus YPR167C, strain met16, active compounds read low 0.984 | S. cerevisiae deletion strains, strain wtn01, active compounds read low 0.987 | S. cerevisiae strains, strain wild type, active compounds read low 0.994
